According to ChEMBL document CHEMBL1157539, “Thousands of chemical starting points for antimalarial lead identification” (Nature, 2010):
Values joined by “and” are separate entries in the source; they are usually repeats but may differ in a detail not shown here. Equal entries are not always repeated.

Key:
Format in all cases: functional
Plasmodium falciparum [1] = assay: GSK_TCMDC: Inhibition of Plasmodium falciparum 3D7 in whole red blood cells, using parasite LDH activity as an index of growth. Test compounds present at 2uM
Plasmodium falciparum [2] = assay: GSK_TCMDC: Inhibition of Plasmodium falciparum Dd2 in whole red blood cells, using parasite LDH activity as an index of growth. Test compounds present at 2uM
HepG2 = assay: GSK_TCMDC: Percent inhibition of human HepG2 cell line. Test compounds present at 10uM.

Row | SMILES | Inhibition (Plasmodium falciparum [1]) | Inhibition (Plasmodium falciparum [2]) | Inhibition (HepG2)
1 | COc1ccc(CNCc2ccc(-c3cccc(-c4nc5cccc(C)c5[nH]4)c3)cc2)cc1.O=C(O)C(F)(F)F | 100% | 100% | 69%
2 | O=C(NC1CCCCN(Cc2ccc3c(c2)OCCO3)C1)c1cc(-c2ccccc2F)cs1.O=C(O)C(F)(F)F (configuration not stated) | 92% | 19% | 8%
3 | COc1ccc2nccc([C@@H](O)CN3CCC(NC(=O)c4cc5cccnc5[nH]4)CC3)c2c1.Cl | 94% | 6% | 0%
4 | Cc1onc(-c2ccc(Cl)cc2)c1-c1ccnn1S(=O)(=O)c1ccc(Cl)cc1 | 100% | 99% | 0%
5 | Cc1cc(C2CCN(CCCCNC(=O)c3ccc(-c4ccc(C(F)(F)F)cc4)cc3)CC2)c(C)cc1OCC#N | 100% | 58% | 40%
6 | CCN(CC)S(=O)(=O)c1ccc(C=CC(=O)Nc2cc(Cl)ccc2N2CCOCC2)cc1 | 90% | 65% | 3%
7 | COc1cccc(Nc2nc(Nc3cccc(C#N)c3)cc(C(F)(F)F)n2)c1 | 99% | 45% | 15%
8 | CC(C)CNCc1cccc(-c2cccc(CN(CCCN3CCN(C)CC3)C(=O)CCC3CCCC3)c2)c1.O=C(O)C(F)(F)F | 100% | 96% | 45%
9 | NCC1CCCN1Cc1ccc(-c2ccc(-c3nc4cc(F)ccc4[nH]3)cc2)cc1.O=C(O)C(F)(F)F (configuration not stated) | 100% | 100% | 31%
10 | Cc1cccc(N2C(N)=NC(N)=NC2(C)C)c1C.Cl | 90% | 0% | 0%
11 | Cc1ccc(F)c(OCC2CCN(c3ccc(C(=O)NC4CC4)cn3)CC2)c1 | 94% | 95% | 4%
12 | O=C(/C=C/c1ccc(Cl)c(Cl)c1)NCCCCCN1CCC(NC(=O)NC2CCCCCC2)CC1 | 99% | 41% | 15%
13 | Nc1ncc(-c2ccccc2)cc1/C=C/c1cccnc1 | 91% | 9% | 33%
14 | COc1cccc(CN2CCC(C(=O)Nc3ccc(-c4nc5ccccc5[nH]4)cc3)CC2)c1 | 100% | 84% | 9%
15 | CCC[C@@H]([C@@H](CC1CCCCC1)C(=O)N[C@H](C(=O)Nc1nccs1)[C@@H](C)OCc1ccccc1)N(O)C=O | 100% | 99% | 51%
16 | O=C(Nc1cccc(C(F)(F)F)c1)c1cc([N+](=O)[O-])cc2cn[nH]c12 | 100% | 69% | 60%
17 | CCc1nc(N)nc(N)c1-c1ccc(F)cc1 | 96% | 0% | 52%
18 | O=C(Nc1ccc(F)c(Cl)c1)c1cc([N+](=O)[O-])cc2cn[nH]c12 | 100% | 67% | 32%
19 | CCN(CC)CCCC(C)Nc1cc(C)nc2cc(Cl)ccc12 (configuration not stated) | 100% | 7% | 9%
20 | Cc1[nH]cnc1CSCCN/C(=N\C#N)NCCCCCCCCN/C(=N/C#N)NCCSCc1nc[nH]c1C | 81% | 48% | 1%

Row | SMILES | Inhibition (Plasmodium falciparum [1]) | Inhibition (Plasmodium falciparum [2]) | Inhibition (HepG2)
21 | N#Cc1cccc(-c2nc(NCc3cccc(C(F)(F)F)c3)nn2-c2cccc(C(F)(F)F)c2)c1 | 94% | 88% | 12%
22 | Cc1cccc2nc(-c3ccc(-c4cccc(NC(=O)CN5CCN(C)CC5)c4)s3)[nH]c12 | 96% | 51% | 7%
23 | Cc1cccc(CC2CC(=O)N(c3ccc([N+](=O)[O-])cc3)C2=O)c1 (configuration not stated) | 95% | 1% | 11%
24 | Cc1c(Cn2ncc(N3CCC(N)CC3)c(Cl)c2=O)cccc1NC(=O)Nc1ccc(-c2ccccc2)cc1.O=C(O)C(F)(F)F | 97% | 43% | 19%
25 | O=C(/C=C/c1ccc(Cl)c(Cl)c1)N1CCC(CNCc2cccc3cc[nH]c23)CC1 | 85% | 14% | 1%
26 | O=C(N[C@@H](CC1CCCCC1)C(=O)NCCN1CCOCC1)c1ccc(O)c(-c2ccc(Cl)c(Cl)c2)c1 | 97% | 99% | 0%
27 | COc1ccc2nccc([C@@H](O)CN3CCC(NCc4cc5ccc(Cl)cc5[nH]4)CC3)c2c1.O=C(O)C(=O)O | 99% | 61% | 30%
28 | N=C(Nc1nc(-c2ccccn2)cc2ccccc12)c1cccc(Cl)c1 | 100% | 99% | 54%
29 | COc1ccc(-c2ccc(NC(=O)c3cccc(Cl)c3)cc2)cc1CN(C)CCO.O=C(O)C(F)(F)F | 89% | 52% | 39%
30 | O=C(Nc1ccc(Cn2ncc(N3CCCNCC3)c(Cl)c2=O)cc1)Nc1ccc(C(F)(F)F)cc1.O=C(O)C(F)(F)F | 90% | 58% | 12%
31 | COc1cccc(-c2cc(C(=O)NC3CCC(N4CCC(c5ccccc5C)CC4)CC3)[nH]n2)c1 (configuration not stated) | 99% | 58% | 60%
32 | Cc1cccc(Cn2nc(-c3ccccc3)c(N3CCCCC3)cc2=O)c1 | 98% | 0% | 29%
33 | CC[C@H](NC(=O)c1c(CN2CCC(N3CCCCC3)CC2)c(-c2ccccc2)nc2cc(O)ccc12)c1ccccc1 | 94% | 13% | 15%
34 | Cc1cccc2nc(-c3cccc(-c4ccc(NC(=O)C(=O)c5cccn5C)cc4)c3)[nH]c12 | 100% | 46% | 45%
35 | CCN(CC)CCN(Cc1ccc(-c2ccc(C(F)(F)F)cc2)cc1)C(=O)Cn1c(CCc2cccc(F)c2F)c(C)c(=O)c2ccccc21.O=C(O)C(O)C(O)C(=O)O | 87% | 52% | 61%
36 | CN1C(=O)C(=NN=C(S)N2CCOCC2)c2ccccc21 | 95% | 54% | 57%
37 | O=C(Nc1ccc(Cl)cc1)OCCn1nnnc1C(c1ccc(Cl)cc1)N1CCOCC1 (configuration not stated) | 90% | 79% | 1%
38 | COc1ccc2nccc([C@@H](O)CN3CCC(NCc4nc5c(cc4Cl)SCC(=O)N5)C(F)C3)c2c1.Cl (some centres not stated) | 94% and 99% | 94% and 100% | 20% and 10%
39 | CCNc1cc(C(=O)N[C@@H](Cc2ccccc2)[C@H](O)CNC2CCCCC2)cc(N2CCCCS2(=O)=O)c1 | 99% | 98% | 11%
40 | CCCn1c(Sc2ccc(C#N)c([N+](=O)[O-])c2)nnc1-c1ccc(N(C)C)cc1 | 97% | 98% | 18%

Row | SMILES | Inhibition (Plasmodium falciparum [1]) | Inhibition (Plasmodium falciparum [2]) | Inhibition (HepG2)
41 | N#Cc1ccc2c(c1)CN(C1CCC(NC(=O)c3cc(-c4ccc(Cl)cc4)cs3)CC1)CCC2 (configuration not stated) | 100% | 99% | 36%
42 | Cc1ccccc1C1CCN(C2CCC(NC(=O)c3ccc4c(c3)-c3nocc3C(C)O4)CC2)CC1 (configuration not stated) | 88% | 37% | 68%
43 | CCCN(CCC)CCCNc1ccc(C(=O)Nc2ccc(C)c(F)c2)cc1[N+](=O)[O-] | 100% | 94% | 33%
44 | COc1ccc(-c2cncc3ccc(C(=O)NCc4ccncc4)nc23)cc1 | 100% | 98% | 25%
45 | CC(CN1CCN(C)CC1)C(=O)Nc1ccc(-c2cccc(-c3nc4cc(C(F)(F)F)ccc4[nH]3)c2)cc1 (configuration not stated) | 99% | 96% | 16%
46 | Fc1ccc2[nH]c(-c3cccc(-c4cccc(CNCc5cnn(-c6ccccc6)n5)c4)c3)nc2c1.O=C(O)C(F)(F)F | 91% | 57% | 18%
47 | Cc1cc(CN2CC[C@H](NC(=O)c3ccc(Cl)c(Cl)c3)C2)ccc1OC1CCN(Cc2ccccc2)CC1.O=C(O)C(F)(F)F | 98% | 29% | 59%
48 | COc1cc(-c2cc(-c3ccc(S(C)(=O)=O)cc3)cnc2N)ccc1O | 97% | 97% | 37%
49 | Cc1ccccc1CCNC(=O)c1ccc(N2CCN(c3ccncc3)CC2)nc1.O=C(O)C(F)(F)F | 95% | 20% | 10%
50 | C=CCn1c(Sc2ccc(C#N)c([N+](=O)[O-])c2)nnc1-c1ccc(OC)cc1 | 96% | 74% | 0%
51 | Cl.c1ccc(COc2ccc(Nc3ncnc4ccc(-c5ccc(CN6CCSCC6)o5)cc34)cc2)cc1 | 94% | 4% | 4%
52 | COc1ccc2nccc([C@H](O)CN3CCC(NCc4cc(C)c5c(c4)OCCO5)CC3)c2n1.Cl | 96% | 35% | 12%
53 | CCCNCc1ccc(-c2ccc(CN(CC3CCCO3)C(=O)C3CC(=O)c4ccccc43)cc2)nc1.O=C(O)C(F)(F)F (configuration not stated) | 100% | 65% | 0%
54 | Cc1cc2nc(N=C3NC4(c5ccccn5)NC(=Nc5nc6cc(C)c(C)cc6[nH]5)NC4(c4ccccn4)N3)[nH]c2cc1C.O=C(O)C(F)(F)F (configuration not stated) | 87% | 62% | 3%
55 | Cc1ccc(CNC(=O)[C@H](CC(C)C)Nc2cc(C)nc(Nc3ccccc3)n2)cc1.O=C(O)C(F)(F)F | 97% | 19% | 12%
56 | CC(CCCCOCCc1ccccc1)NCC(O)c1cc(Cl)c(N)c(Cl)c1 (configuration not stated) | 96% | 95% | 0%
57 | CCNc1cc(C(=O)NC(Cc2ccccc2)C(O)CNC(C)(C)CCCC(C)C)c(F)c(N2CCCS2(=O)=O)c1.O=CO (configuration not stated) | 98% | 97% | 0%
58 | O=C(Nc1cccc(CN2CCN(Cc3ccc(O)cc3)CC2)c1)c1cc2ccccc2o1.O=C(O)C(F)(F)F | 81% | 12% | 8%
59 | O=S(=O)(c1ccc2cc[nH]c2c1)N1CCC[C@@H]1CCN1CCC(c2c[nH]c3cnccc23)CC1 | 95% | 0% | 13%
